“And” between values parts separate entries of the source, which are not always exact repeats. Identical values can stand only once. Among all 5,500 compounds or so, about 2,000 (36%) were called active. Roughly 18% stayed inconclusive and do not appear here. Rule as the data show it: active = normalized growth mostly below about 0.91 (no sharp cut-off); inconclusive = no clear call, values can overlap the other calls; inactive = mostly above about 0.92. Some of the results follow.
Assay: chemical genetic growth profiling, strain panel (AID 1159580);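 also: tested at 20 µM; growth read once vehicle control cultures reached saturation at 30 °C; 1 = growth at the plate median or of vehicle wells; lower values mean less growth of the strain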
Details: S. cerevisiae deletion strains, growth OD

Measured: normalized growth

COc1cc(OC)cc(N2C(=O)C=CC2=O)c1
active: locus YAL013W, strain DEP1, hits give low values 0.0543 | locus YBR229C, strain ROT2, hits give low values 0.0573 | locus YDL101C, strain DUN1, hits give low values 0.0709 | locus YDL134C, strain PPH21, hits give low values 0.0477 | locus YDR150W, strain NUM1, hits give low values 0.05 | locus YEL061C, strain CIN8, hits give low values 0.0533 | locus YGR052W, strain FMP48, hits give low values 0.129 | locus YGR078C, strain PAC10, hits give low values 0.802 | locus YHR030C, strain SLT2, hits give low values 0.0734 and 0.115 | locus YHR079C, strain IRE1, hits give low values 0.231 | locus YHR082C, strain KSP1, hits give low values 0.112 | locus YHR087W, strain rtc3, hits give low values 0.0623 | locus YJL095W, strain BCK1, hits give low values 0.127 | locus YJR043C, strain POL32, hits give low values 0.0486 | locus YJR066W, strain TOR1, hits give low values 0.113 | locus YJR075W, strain HOC1, hits give low values 0.0671 | locus YKL171W, strain NNK1, hits give low values 0.0984 | locus YKL203C, strain TOR2, hits give low values 0.107 | locus YLR039C, strain RIC1, hits give low values 0.0602 | locus YLR058C, strain SHM2 (second series), hits give low values 0.0529 | locus YLR085C, strain ARP6, hits give low values 0.0621 | locus YLR113W, strain HOG1, hits give low values 0.184 | locus YLR262C, strain YPT6, hits give low values 0.0582 | locus YML094W, strain GIM5, hits give low values 0.0622 | locus YMR219W, strain ESC1, hits give low values 0.0491 | locus YMR263W, strain SAP30, hits give low values 0.0514 | locus YNL153C, strain GIM3, hits give low values 0.0557 | locus YNL183C, strain NPR1, hits give low values 0.131 | locus YNL207W, strain RIO2, hits give low values 0.0908 | locus YNL298W, strain CLA4 (second series), hits give low values 0.0613 | locus YNL322C, strain KRE1, hits give low values 0.0499 | locus YNR030W, strain Alg12, hits give low values 0.0629 | locus YOR119C, strain RIO1, hits give low values 0.121 | locus YOR231W, strain MKK1, hits give low values 0.185 | locus YPL055C, strain LGE1, hits give low values 0.07 | locus YPL241C, strain CIN2, hits give low values 0.0792 | locus YPL256C, strain CLN2, hits give low values 0.146 | locus YPR135W, strain CTF4, hits give low values 0.18
